Test results taken from PubChem BioAssay AID651899 (Broad Institute, 2012).
Results with a measured potency or affinity are listed apart. The source made the active and inactive calls. No rule for the calls is given here.

Test: cytotoxicity in HEK293 cells, dose response, cytotoxicity control, cell-based, plate reader, cherry-pick (AID 651899);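 also: cells exposed to compound for 48 hours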
Details: series mostly up to 26 µM; activity change, negative = cytotoxicity: at the top concentration

Row | Structure (SMILES) | activity change, negative = cytotoxicity
1 | Cc1ccc(Cc2c(C)nc3nc(SCC(=O)NCCCN4CCCCC4)nn3c2C)cc1 | 20.8% (inactive)
2 | Cc1ccc(/C=C(\CCC(=O)O)c2nc3ccccc3s2)cc1[N+](=O)[O-] | 15.8% (inactive)
3 | O=C(COc1ccc2ccc(=O)oc2c1)Nc1cccnc1 | -23.4% (inactive)
4 | N#C[C@H]1[C@@H](c2ccccc2)[C@@H](CO)N1C(=O)Nc1cccc(F)c1 | 20% (inactive)
5 | COc1ccc([N+](=O)[O-])cc1C(=O)NC1CCN(Cc2ccccc2)CC1 | 24% (inactive)
6 | Cc1ccc(Cc2c(C)nc3nc(SCC(=O)NCCN4CCOCC4)nn3c2C)cc1 | -21.5% (inactive)
7 | Cc1cccc(-n2c(SCC(=O)N(C)C3CCS(=O)(=O)C3)nc3ccccc3c2=O)c1C (stereo unspecified) | 5.58% (inactive)
8 | Cc1nnc(N2CCC(C(=O)N3CCCCC3)CC2)c2nn(-c3ccc(Cl)cc3)c(C)c12 | -6.45% (inactive)
9 | CC(CNC(=O)CCCn1ncn2c(cc3occc32)c1=O)c1ccccc1 (stereo unspecified) | -20.8% (inactive)
10 | COc1ccc(-c2nc3ccc(Cl)cn3c2Cc2ccccc2)cc1OC | -7.05% (inactive)
11 | COc1ccc(-c2ccc3c(c2)[C@H]2[C@H](CCN2C(=O)Cc2cccnc2)[C@H](CO)N3C)cc1 | -9.23% (inactive)
12 | CC(=O)c1ccc(NC(=O)COC(=O)Cc2ccsc2)cc1 | 10.6% (inactive)
13 | C[C@H](CO)N1C[C@H](C)[C@@H](CN(C)Cc2ccc3c(c2)OCO3)Oc2ccc(NC(=O)Cn3cnnn3)cc2CC1=O | 17% [at 12 µM] (inactive)
14 | C/C=C/c1ccc2c(c1)O[C@@H](CN(C)C(=O)Nc1ccc(OC)cc1)[C@@H](C)CN([C@@H](C)CO)S2(=O)=O | 26.7% (inactive)
15 | O=C(CSc1nc2c(c(=O)n1-c1ccc(Cl)cc1)SCC2)N1CCOCC1 | -6.89% (inactive)
16 | CN1c2ccc(-c3cccc(F)c3)cc2[C@H]2[C@H](CCN2C(=O)C2CC2)[C@H]1CO | 29% [at 12 µM] (inactive)
17 | CCC(CO)[n+]1c(C)cc(/C=C2\Sc3ccccc3N2Cc2ccccc2)cc1C (stereo unspecified) | -18.5% (inactive)
18 | Cc1cnc(C(=O)NC2CC(C)(C)Cc3c2cnn3-c2cccc(F)c2)cn1 (stereo unspecified) | -10.2% (inactive)

Row | Structure (SMILES) | activity change, negative = cytotoxicity
19 | O=C(c1ccccc1F)N1CC[C@@H]2[C@H](CO)Nc3ccc(Br)cc3[C@@H]21 | -16% (inactive)
20 | O=C(Nc1ccc(F)c(F)c1)c1ccc(-n2cncn2)c([N+](=O)[O-])c1 | 8.6% (inactive)
21 | C[C@@H]1CN([C@@H](C)CO)C(=O)c2cc(C#Cc3cccnc3)cnc2O[C@H]1CN(C)S(C)(=O)=O | 39.9% (inactive)
22 | O=C(C[C@@H]1C[C@@H]2c3cc(NC(=O)c4cccnc4)ccc3O[C@@H]2[C@@H](CO)O1)NCc1cccnc1 | 2.97% (inactive)
23 | O=C(N[C@H]1CC[C@@H](CCn2cc(-c3cccnc3)nn2)O[C@@H]1CO)c1ccccc1F | -2.93% (inactive)
24 | Cc1cc(C)n2nc(C(=O)Nc3cccnc3)nc2n1 | -21.4% (inactive)
25 | O=C(Nc1cccnc1)c1cc2nc(C3CC3)cc(C(F)(F)F)n2n1 | 10.3% (inactive)
26 | CC(Oc1ccc2ccc(=O)oc2c1)C(=O)N1CCOCC1 (stereo unspecified) | -12.7% (inactive)
27 | COC(=O)c1c(C(=O)OC)c(-c2ccc(F)cc2)n2c1CS(=O)C2 (stereo unspecified) | -8.64% (inactive)
28 | Cc1c(NC(=O)c2cc3ccccc3o2)cccc1-n1cnnn1 | -12.2% (inactive)
29 | CC(=O)N1CC[C@@H]2[C@@H](CO)N(C)c3ccc(-c4cccc(F)c4)cc3[C@@H]21 | -9.59% (inactive)
30 | CCCOC(=O)c1cccc(NC(=O)c2cccnc2)c1 | 2.6% (inactive)
31 | Nc1cc(C(=O)O)ccc1Nc1ccccc1 | -21.4% (inactive)
32 | O=C(CSc1nc2ccccc2c(=O)n1-c1ccccc1)N1CCN(CCO)CC1 | 27.2% (inactive)
33 | Cn1c(=O)c2c(nc(OCc3cccnc3)n2Cc2ccccc2)n(C)c1=O | 0.309% (inactive)
34 | CC1(C(=O)NCc2ccc(F)c(F)c2)Cc2c(-c3cccc(C(N)=O)c3)ccnc2O1 (stereo unspecified) | -17.7% (inactive)
35 | CCCC(=O)Nc1cccc(NC(=O)c2ccc(C)c([N+](=O)[O-])c2)c1 | -12.6% (inactive)
36 | CCOC(=O)c1ccc(N2C(=O)c3n[nH]c(C)c3C2c2ccc(OC)c(OC)c2)cc1 (stereo unspecified) | -12.5% (inactive)
